Screening results as filed in PubChem.
LAP4 TOR yeast: modulators of TOR pathway LAP4-GFP in S. cerevisiae. S. cerevisiae LAP4-GFP multiplex, flow cytometry GFP, 3 h; median GFP as percent of DMSO wells. GFP response vs DMSO, % at 10 µM. 0.34% of 320,000 active;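 active means GFP response vs DMSO above a set limit, about the screen mean plus 3 SD, cut at about 150% in these data; inconclusive means under 70 cell events counted for the yeast strain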
Efflux pump inh: blocks antifungal efflux pumps in multiplex yeast assay; S. cerevisiae Candida pump triplex, Nile Red efflux; inhibition, % at 10 µM; 0.44% of 330,000 active;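 active means plate passing quality check with inhibition over a set limit, or well fluorescence over plate mean plus 4 SD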;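 further: Nile Red retained in pooled yeast measured as flow cytometry median fluorescence; higher means more Nile Red kept so more efflux inhibition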
RPL19A-GFP yeast: alters RPL19A-GFP fluorescence in TOR pathway yeast screen | 0.3% of 330,000 active | S. cerevisiae RPL19A-GFP strain, flow cytometry, 3 h; stronger effect = lower value | percent response vs DMSO, % at 10 µM;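 active means percent response vs DMSO below 50%; inconclusive means fewer than 70 events counted for the yeast strain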;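 further: median channel GFP fluorescence of the barcoded RPL19A-GFP strain; lower means less RPL19A-GFP as with rapamycin TOR inhibition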
AGP1 TOR yeast: yeast TOR pathway AGP1-GFP modulation. S. cerevisiae AGP1-GFP multiplex flow cytometry, 3 h; GFP as percent of DMSO wells. GFP response vs DMSO, % at 10 µM. 0.02% of 320,000 active. AID 2066;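 active means GFP response relative to DMSO above a set limit, near screen average plus 3 SD, cut at about 150% in these data; inconclusive means fewer than 70 cells counted for the yeast strain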;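 further: median GFP channel fluorescence of the gated AGP1 strain per well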
CIT2-GFP yeast: alters CIT2-GFP fluorescence in TOR pathway yeast screen | 0.065% of 320,000 active | S. cerevisiae CIT2-GFP strain, flow cytometry, 3 h; 100 means same as DMSO wells | AID 2029 | GFP response vs DMSO, % at 10 µM;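 active means GFP response relative to DMSO above a set limit, near the screen mean plus 3 SD, cut at about 150% in these data; inconclusive means Fewer than 70 cells measured for a yeast strain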;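 further: ratio of well median GFP fluorescence to mean of DMSO wells on the plate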
MEP2-GFP yeast: alters MEP2-GFP fluorescence in TOR pathway yeast screen. S. cerevisiae MEP2-GFP strain, flow cytometry GFP, 3 h; 100% = DMSO control level. GFP response vs DMSO, % at 10 µM. 0.51% of 330,000 active;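 active means GFP response versus DMSO above a set limit, roughly screen mean plus 3 SD, cut at about 180% in these data; inconclusive means fewer than 70 cells counted for a yeast strain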;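 further: median GFP fluorescence of the barcode-gated MEP2-GFP cells per well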
A number is an active result; 0 = inactive; ? = inconclusive; - = no result given; [ ] = remark or other dose. Hits are enriched below; roughly 1.3% of the tested compounds scored in any of these assays.

SMILES	LAP4 TOR yeast	Efflux pump inh	RPL19A-GFP yeast	AGP1 TOR yeast	CIT2-GFP yeast	MEP2-GFP yeast
Cc1ccc(C(=O)N/C(=C/c2ccco2)C(=O)N2CCOCC2)cc1	174	0	0	0	0	0
CC(C)n1c(SCC(=O)N2CCCCC2)nc2c1c(=O)n(C)c(=O)n2C	0	0	0	0	?	305.4[may fluoresce violet]
COC(=O)c1cc(-c2ccc(Cl)cc2Cl)n[nH]1	0	0	0	0	0	0
C=C(C)C(O)CC/C(C)=C/Cc1c(O)ccc(C(=O)/C=C/c2ccc(O)cc2)c1O (stereo not given)	0	0	0	0	0	0
O=C(Nc1ccc(S(=O)(=O)N2CCOCC2)cc1)c1ccc([N+](=O)[O-])cc1Cl	0	0	0	0	0	307
O=C(OCn1nnc2ccccc2c1=O)C1=COCCO1	0	0	0	0	?	312.0[may fluoresce violet]
COc1ccc(NS(=O)(=O)c2cc(OC)ccc2OC)cc1	0	0	44.9[may fluoresce violet]	?	?	267.2[may fluoresce violet]
Cc1ccc(NC(=O)C(=O)NCc2ccc(/C=C(/C#N)C(=O)NCc3cccnc3)o2)cc1	0	0	0	0	0	0
Cc1ccc(C(=O)O)cc1S(=O)(=O)N1CCSCC1	0	0	43.1[may fluoresce violet]	?	?	306.2[may fluoresce violet]
N=c1c(C(=O)NC2CCCC2)cc2c(=O)n3ccccc3nc2n1CC1CCCO1 (stereo not given)	0	0	?	?	?	202[may fluoresce red and violet]
CC(=O)c1c(-c2ccccc2)[nH]c2ccccc12	0	0	0	0	0	0
COc1ccc(CCC(=O)Nc2nccs2)cc1OC	0	0	47.5[may fluoresce violet]	0	?	198.1[may fluoresce violet]
COc1ccc(-c2nc(CN3CCN(Cc4cccc(F)c4)CC3)c(C)o2)cc1	0	0	0	0	0	0
Cc1cccc(N=c2c([N+](=O)[O-])nn(-c3ccc(Cl)cc3)n2O)c1	154	0	0	0	0	0
CCn1cc([N+](=O)[O-])c(=O)c2cc(F)c(N3CCOCC3)cc21	0	0	0	?	?	254.9[may fluoresce violet]
Cc1ccccc1OCc1nnc(SCCN2CCCC2)n1-c1ccccc1	168[may fluoresce violet]	0	30[may fluoresce violet]	?	?	0
CC(=O)Nc1ccc(S(=O)(=O)N2CCN(c3cc(C)nc4ncnn34)CC2)cc1	0	0	0	0	0	0
COc1ccc(C(=O)OC(C)C(=O)NC(C)CCc2ccccc2)c(OC)c1 (stereo not given)	0	0	0	0	0	0
Cc1ccsc1C(=O)NCCc1nnc2ccccn12	0	0	0	0	0	0
CCc1ccc(NC(=O)c2onc(C)c2Cl)cc1	0	0	0	0	0	0
COc1ccc(Nc2nnc(SCC(=O)/C=C3/N(C)c4ccccc4C3(C)C)s2)cc1	0	0	0	0	0	0
COc1ccnc(N=CNOCc2ccc(Cl)cc2)c1C#N	0	0	44.7[may fluoresce violet]	0	?	226.1[may fluoresce violet]
COc1ccc(C(=O)Nc2ccccc2C(=O)N/N=C/c2ccncc2)cc1OC	0	0	0	0	0	0
O=C(COC(=O)c1cc(Br)ccc1O)c1ccc(F)cc1	0	0	0	0	0	0
CCOc1ccc(N2CC(C(=O)Nc3ccc(S(=O)(=O)N4CCOCC4)cc3)CC2=O)cc1 (stereo not given)	0	0	0	0	?	186[may fluoresce violet]
SMILES	LAP4 TOR yeast	Efflux pump inh	RPL19A-GFP yeast	AGP1 TOR yeast	CIT2-GFP yeast	MEP2-GFP yeast
Cc1ccc(S(=O)(=O)N2CCN(C(=O)CCCN3C(=O)NC4(CCCC4)C3=O)CC2)cc1C	0	0	0	0	0	0
CCC(=O)Nc1ccc(NC(=S)NC(=O)c2cc3ccccc3o2)cc1	0	0	0	0	0	0
Cc1ccc(-n2nc(C)c3c(C)c(CCC(=O)O)c(C)nc32)cc1	150.6	0	0	0	0	184.6
NC(=S)N/N=C/c1cccc(/C=N/NC(N)=S)c1	0	0	0	0	0	0
CN1Cc2sc(NC(=S)NC(=O)c3ccccc3)c(C#N)c2CC1(C)C	155	0	0	0	161	0
O=C(COc1ccc([N+](=O)[O-])cc1)Nc1ccc(S(=O)(=O)N2CCOCC2)cc1	0	0	0	0	?	399[may fluoresce violet]
CCOC(=O)Cc1cc(=O)n(-c2nc3ccccc3s2)[nH]1	0	0	0	0	0	0
Cc1nc(Oc2ccccc2)c2oc3ccccc3c2n1	0	0	0	?	?	430[may fluoresce violet]
